Assay outcomes as filed in PubChem.
An excerpt weighted towards active compounds, which were near 2.8% of everything screened.
POLI inh = DNA polymerase iota (human) inhibition | Pol iota fluorescent replication assay, 10 min | Q9UNA4 | AID 588590 | Potency, µM (series often up to 115 µM), inactives show top-dose activity, negative = inhibition, most hits filed as inhibitors | 390,000 tested, 1% active; further: potency means the concentration at half of the fitted maximal effect
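Fluorescent replication assay read twice, at 0 min and 10 min after adding 50 nM (final) substrate. Enzyme (10 nM) and compounds were first incubated 15 min at room temperature; enzyme-free buffer wells were negative controls.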
PI5P4Ka inh = inhibitors of human PI5P4K alpha | PI5P4Kalpha enzyme, ADP-Glo luminescence, 60 min; stronger effect = lower value | max response, % | 330,000 tested, 1.2% active; active means max response of -50% or lower; inconclusive means between -30% and -50%; inactive means -30% or higher; further: value at the top dose of about 77 µM; on the % scale 0 is the no-effect control and ±100 the full control effect
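Quantitative HTS of the MLSMR library against PI5P4Kalpha with substrate. ATP added last at 5 microM final; room temperature, 60 minutes. Remaining ATP depleted, ADP converted and read as luminescence.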
Pol eta inh = DNA polymerase eta (human) inhibition; Q9Y253; recombinant Pol eta, fluorescent DNA replication assay; Potency, µM (top dose mostly 114 µM), inactives show top-dose activity change, negative = inhibition, hits mostly inhibitors; 390,000 tested, 1.2% active; AID 588591; further: potency means the concentration at half of the fitted maximal effect; on the % scale 0 is the no-effect control and ±100 the full control effect
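Pol eta (10 nM) was preincubated with compounds for 15 min at room temperature, after which fluorescent replication substrate (50 nM final) was added to start the reaction. Fluorescence was read kinetically at 0 and 10 min.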
POLK inh = blocks human DNA polymerase kappa activity; Q9UBT6; purified Pol kappa, fluorescent DNA synthesis assay, 10 min; Potency, µM (series often up to 107 µM), inactives show at the top dose activity, negative = inhibition, usual class: inhibitors; 400,000 tested, 0.53% active; AID 588579; further: potency means the concentration at half of the fitted maximal effect; on the % scale 0 is the no-effect control and ±100 the full control effect
Target sequence (Q9UBT6 whole entry, looked up): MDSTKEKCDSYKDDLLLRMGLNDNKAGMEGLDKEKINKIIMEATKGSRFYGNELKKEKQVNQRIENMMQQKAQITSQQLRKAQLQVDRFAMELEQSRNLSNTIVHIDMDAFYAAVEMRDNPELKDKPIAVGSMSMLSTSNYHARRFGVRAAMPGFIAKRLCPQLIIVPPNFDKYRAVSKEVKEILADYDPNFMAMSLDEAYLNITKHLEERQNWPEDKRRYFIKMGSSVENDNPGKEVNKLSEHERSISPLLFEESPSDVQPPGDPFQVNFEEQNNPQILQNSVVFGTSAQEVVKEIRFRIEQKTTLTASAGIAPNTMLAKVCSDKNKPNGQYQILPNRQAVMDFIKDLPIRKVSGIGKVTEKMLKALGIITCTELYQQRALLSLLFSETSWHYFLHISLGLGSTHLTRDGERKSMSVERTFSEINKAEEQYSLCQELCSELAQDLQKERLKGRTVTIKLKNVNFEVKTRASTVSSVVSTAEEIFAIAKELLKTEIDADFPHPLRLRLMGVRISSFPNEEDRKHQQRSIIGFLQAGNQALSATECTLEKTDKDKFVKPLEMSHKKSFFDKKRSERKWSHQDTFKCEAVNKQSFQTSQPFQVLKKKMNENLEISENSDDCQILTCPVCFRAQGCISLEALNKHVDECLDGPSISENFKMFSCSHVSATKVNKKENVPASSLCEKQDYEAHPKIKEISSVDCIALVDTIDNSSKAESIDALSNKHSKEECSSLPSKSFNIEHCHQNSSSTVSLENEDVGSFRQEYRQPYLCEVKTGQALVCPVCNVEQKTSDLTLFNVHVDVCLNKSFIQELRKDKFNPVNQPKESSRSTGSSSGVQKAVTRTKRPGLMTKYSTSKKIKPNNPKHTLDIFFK
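Kinetic fluorescence screen: compound preincubated 15 min RT with 10 nM enzyme; 50 nM substrate (final) initiates; reads at 0/10 min.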
WRN inhibitor = inhibitors of human WRN helicase | Potency, µM (titrated, usually from 114 µM), without a hit: top-dose activity change, negative = inhibition, usual class: inhibitors | 360,000 tested, 0.46% active | WRN helicase unwinding, fluorescent forked duplex, kinetic | AID 651768; further: potency means the concentration at half of the fitted maximal effect; on the % scale 0 is the no-effect control and ±100 the full control effect; nearly all actives have a fitted effect of over 55% in size
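Screening of the MLSMR collection measured strand separation of a quenched forked DNA duplex (100 nM) by 20 nM WRN with 2 mM ATP, all final. Compounds were preincubated with enzyme 15 min at room temperature.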
POLB inh = DNA polymerase beta (human) inhibition | P06746 | Potency, µM (top dose mostly 114 µM), for inactives: top-dose activity change, negative = inhibition, most hits filed as inhibitors | 340,000 tested, 1.3% active | Pol beta primer extension/strand displacement, fluorescence kinetic; further: potency means the concentration at half of the fitted maximal effect; on the % scale 0 is the no-effect control and ±100 the full control effect
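Kinetic readout of DNA synthesis with strand displacement by Pol beta. Compound and 10 nM enzyme sit 15 min at room temperature; 50 nM substrate starts the reaction, read immediately and at 10 min.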
* hit, by the source's call; ? = inconclusive; . = no result shown; ! = not confirmed by another sample; [ ] = another dose, or the depositor's remark. Unless noted, the call rests on the fitted dose curve; in most records, active means well fitted curve in the direction sought with a large enough effect; inconclusive means small, poorly fitted or top-dose-only effect, or another doubt; inactive means no such curve, though single readings can be large; an effect the other way counts as inactive or inconclusive.

SMILES	POLI inh	PI5P4Ka inh	Pol eta inh	POLK inh	WRN inhibitor	POLB inh
CCN(CC)c1ccc(C(=O)c2ccccc2C(=O)O)c(O)c1	-8%	.	-14%	-3%	-9%	9%
COc1ccc(NC(=O)CSc2nc(-c3ccccc3)nc3cc(=O)[nH]n23)cc1	?	.	-15%	?	.	25µM*
CC1CCC2(CC1)NC(=O)N(Cc1cc(=O)n3ccsc3n1)C2=O (centres undefined)	-23%	-9	-8%	-8%	1%	0%
O=c1cc(-c2ccccc2)nc2c(-c3ccccc3)c(C(F)(F)F)[nH]n12	20%	7	?	-12%	-21%	79µM*
COc1ccc(C(=O)Nc2nnc(S(=O)(=O)N(C)c3ccc(Cl)cc3)s2)cc1OC	-16%	.	?	-17%	.	-11%
Cc1cccc(CSc2nc3c(sc4ccccc43)c(=O)n2CCC(=O)NC(C)C)c1	24%	.	-22%	-2%	.	25µM*
CCOC(=O)c1cc2c(=O)n3ccccc3nc2n(Cc2ccco2)c1=NC(=O)c1ccc(OC)cc1	22µM*!	-10	-16%	?	0%	33%
CC(=O)N1CCc2c(sc3nc(SCC(C)C)n(-c4ccc(C)c(Cl)c4)c(=O)c23)C1	?	.	?	-9%	.	-13%
NC[C@@H](O)c1ccc(O)c(O)c1	.	.	.	12µM*	.	.
O=C(O)c1ccc(N2C(=O)CC(N3CCN(c4ccc(Cl)cc4)CC3)C2=O)cc1 (centres undefined)	2%	-1	-3%	-1%	0%	30%
Cc1ccc(S(=O)(=O)N(CC(=O)N/N=C/c2ccco2)Cc2ccccc2)cc1	57%	.	-18%	14%	-24%	-16%
Cc1ccc(OCCn2cnc3cc([N+](=O)[O-])ccc3c2=O)cc1	168%	-5	-7%	1%	-8%	36%
N#Cc1cccc(N=c2ssnc2Cl)c1	70%	-77*	-17%	-4%	25µM*	1%
CCCCCC(=O)Nc1cc(S(=O)(=O)N2CCCCC2)ccc1N1CCCCC1	38%	1	-20%	-12%	0%	.
CCOC(=O)c1noc2ncn(CC(=O)Nc3cccc(C(F)(F)F)c3)c(=O)c12	2%	.	-6%	-5%[60.1 µM]	.	?
COc1ccc(CCn2c(C)cc(C(=O)COC(=O)c3ccc(NC(=O)CC#N)cc3)c2C)cc1	?	-50*	79µM*	?	-27%	13%
CC(=O)NC1C(=O)N(CCN2CCOCC2)c2ccc(C)cc21 (centres undefined)	-14%	3	25µM*	-10%	-18%	?
COc1ccc(/C=C(\C#N)C(=O)NCCc2ccccc2)cc1OCc1ccccc1	10%	-7	-21%	2%	-3%	-3%
CC(=O)Nc1ccc2c(c1)CCc1ccccc1-2	-12%	-1	-19%	-22%	9%	-16%
CCCCN1C(=O)C(=O)N(CC(=O)Nc2sc(CC)cc2C(=O)OCC)C1=O	79µM*	6	1%	-6%	-13%[11.6 µM]	.
O=C(OCc1c(F)cccc1Cl)c1cnc2ccccc2n1	37%	-20	3%	-1%	-36%	-12%
O=C(CCS(=O)(=O)c1ccc(Br)cc1)NC1CCCC1	-5%	.	?	?	-1%[57.1 µM]	22µM*
Cc1nc(SCC(=O)c2ccccc2)n[nH]1	10%	-53*	4%	-14%	2%	-16%
COc1ccc(C(=O)Oc2ccc(/C=N/NC(=O)c3ccccc3OC)cc2[N+](=O)[O-])cc1	15%	-1	-6%	0%	7%	17%
CN(C)c1ccc(C(=C2C=CC(=[N+](C)C)C=C2)c2ccc(N(C)C)cc2)cc1	-7%	.	.	?	.	.
SMILES	POLI inh	PI5P4Ka inh	Pol eta inh	POLK inh	WRN inhibitor	POLB inh
CCN(CC)CCCNC(=O)c1nn(-c2ccc(C)cc2)c(=O)c2c1c1ccccc1n2C	-3%	.	.	-23%	.	-1%
CC(=O)Oc1ccc2cc(-c3nc4c(s3)CCc3ccccc3-4)c(=O)oc2c1	51%	.	.	-4%	.	.
Cc1cccc(NC(=O)CN2C(=O)S/C(=C\C(=O)Nc3ccc(Cl)cc3)C2=O)c1	-13%	-14	-21%	-20%	-11%	-15%
COc1ccc(OC)c(/C=N/NC(=O)c2cc3c(OC)cccc3[nH]2)c1	19%	-1	-19%	-16%	-28%	-10%
CCCCCNC(=O)C(c1cccc2ccccc12)n1c(=O)c(-c2ccco2)nc2ccccc21 (centres undefined)	.	-57*	.	.	-7%	.
OC(C[n+]1ccccc1)c1ccccc1 (centres undefined)	-8%	-5	-8%	-18%	3%	-22%
O=Cc1cc(N=Nc2cccc(C(=O)O)c2)ccc1O	?	-79*	?	?	-10%[11.6 µM]	35µM*
O=C(CNC(=O)Cc1ccccc1)N=Nc1c(O)[nH]c2ccccc12	62%	-3	-10%	4%	-8%	2%
O=c1cc(-c2cccc(O)c2O)oc2ccccc12	.	.	.	13µM*	.	.
CC(NC(=S)NC(=O)c1ccccc1Br)c1ccccc1 (centres undefined)	-20%	-56*	-17%	-5%	-7%	3%
CC1(C(=O)NS(=O)(=O)c2ccc(Cl)cc2)CCN1C(=O)CCc1cccs1 (centres undefined)	.	-1	.	.	5%	.
C=CCOc1c(OC)cc(/C=N/Nc2cccc(C(=O)O)c2)c(Br)c1Br	-16%	-10	?	?	-24%	50µM*
O=C1NC(c2cccc(Br)c2)=N/C1=C\c1ccco1	25µM*	?	4%	-85%	-3%	45µM*
CN1CC(O)C2=CC(=O)C(=O)C=C21 (centres undefined)	.	.	.	0.32µM*	.	.
CN1C(=O)c2ccccc2Sc2ccc(NC(=O)COc3ccc(Cl)cc3)cc21	-5%	.	-16%	-13%[60.1 µM]	.	2%
C#CCOCCOCCOCCNc1nc(N2CCN(C(=O)CCCCCCCCCCNC(=O)[C@H](CCCCN)n3cc(CCO)nn3)CC2)nc(N2CCN(C(=O)CCCCCCCCCCNC(=O)[C@H](CCCCN)n3cc(CCCC(=O)O)nn3)CC2)n1	?	?	-21%	12%	21%	.
N#C/C(=C(/O)CN1CCOCC1)c1nc(-c2ccccc2)cs1	?	.	-1%	-4%	-8%	0%
Cc1nnc(N2CCCC(C(=O)NCc3ccccc3)C2)c2nn(-c3ccccc3)c(C)c12 (centres undefined)	22%	.	-11%	-1%	.	29%
